Experimental findings from PubChem BioAssay (Tox21) are described below.

SMILES strings stand for the structures. Results filed as inconclusive are left out. Activity calls are given as the source filed them. Calls follow the shape of the dose curve; as a rule, active = well fitted activation curve with a large enough effect in the repeat runs; inconclusive = weak or mixed curves; inactive = flat fitted curve, though single readings scatter.
% is scaled to controls: 0 for no effect and ±100 for the full control effect; potency is read from the fitted curve at half-maximal effect.

A short description of the experiment: A CellTox Green Cytotoxicity Assay to monitor cytotoxicity in HEK293 cells - 32 hour (AID 1224881). Also: nearly all actives have a fitted effect of over 40% in size. Particulars: CellTox Green fluorescence; series mostly up to 76.8 µM; cytotoxicity increase: at the top concentration. An excerpt: National Center for Advancing Translational Sciences [NCATS]
NIH Chemical Genomics Center [NCGC]
U.S. Environmental Protection Agency [EPA]
National Institutes of Environmental Health Sciences [NIEHS]
National Toxicology Program [NTP]
Cell-based models are critical for drug discovery. Determining the natural cytotoxic effects resulting from test compounds is an essential research activity. A CellTox Green Cytotoxicity Assay to monitor cytotoxicity in real time of continues cell culture during 40 hours of the compound treatment was used to screen Tox21 10K library compounds in Hek293 cells. CellTox Green Cytotoxicity Assay is a nonlytic, homogeneous, biofluorescent method to measure cytotoxicity in cell culture after experimental manipulation. The assay system uses a proprietary asymmetric cyanine dye that is excluded from viable cells but preferentially stains the dead cell's DNA. […] Viable cells produce no appreciable increases in fluorescence. Therefore, the fluorescence signal produced by the binding interaction with dead cell DNA is proportional to cytotoxicity.
The mixture of Hek293 cell suspension and reagents were dispensed at 600cells/6 ul/well in 1536-well tissue culture treated black solid bottom plates using a Multidrop dispenser. After the assay plates were incubated at a 37 C/5% CO2 incubator for 5 hours, 23 nL of compounds dissolved in DMSO, positive and negative controls was transferred to the assay plate by a pintool work station. The plates were incubated at 37 C for 40 hours. The fluorescence intensity were measured at 0h, 8h, 16h, 24h, 32h and 40h time points using ViewLux plate reader during compound treatment.
With `CCCCCc1ccc(O)cc1`, the Potency is 34.7 µM (active). For `O=C1OC(=O)c2cc(-c3ccc4c(c3)C(=O)OC4=O)ccc21`, the “cytotoxicity increase” value is 3.45% (inactive).

As to `O=C1OC(O)C(C(Cl)Cl)=C1Cl` (stereo not given), the “cytotoxicity increase” value is -2.16% (inactive). As to `CCN(CC)c1ccc(N=Nc2ccccc2)cc1`, the “cytotoxicity increase” value was -21% (inactive). On to `CC1=CC[C@@H](C(C)(C)O)CC1`, for which the “cytotoxicity increase” value is -9.5% (inactive).

For the compound `COc1ccc(OC)c(N=Nc2c(O)ccc3ccccc23)c1`, the “cytotoxicity increase” value was -39.6% (inactive). For `CN1CC[C@H](c2c(O)cc(O)c3c(=O)cc(-c4ccccc4Cl)oc23)[C@H](O)C1`, the “cytotoxicity increase” value is 17.4% [at 35.3 µM] (inactive). Turning to `Cc1ccc2n[nH]nc2c1`, the “cytotoxicity increase” value was 1.81% (inactive). On the same count and under the same terms, to `CCNc1nc(NC(C)(C)C)nc(OC)n1` belongs -13.9% (inactive). The same measure, in the same setting: to `CC(C)c1ccc2sc3ccccc3c(=O)c2c1` belongs -12.2% (inactive); to `CC(C)C(=O)C(C)C`, 14.9% (inactive).

As to `COC(=O)c1ccc([N+](=O)[O-])cc1`, the “cytotoxicity increase” value is -7.75% (inactive). For `c1ccc(-c2nc3ccccc3[nH]2)cc1`, the “cytotoxicity increase” value was 0.808% (inactive). For `O=c1cc[nH]cc1`, the “cytotoxicity increase” value is 0.181% (inactive).

For the compound `CCSCC`, the “cytotoxicity increase” value was -15.4% (inactive). Consider `O=C(N[C@H](CO)[C@H](O)c1ccc([N+](=O)[O-])cc1)C(Cl)Cl`, for which the “cytotoxicity increase” value is 0.347% (inactive). Same read-out and setting: the same measure for `O=[N+]([O-])c1ccc(CO)cc1`: 3.46% (inactive). Same read-out and setting: the same measure for `C/C(=N\[Si](C)(C)C)O[Si](C)(C)C`: -17.4% (inactive); for `Cc1cccc2c1ccc1ccccc12`: 11.7% (inactive); for `C=Cc1ccncc1`: 1.49% (inactive).

`C/C(=C\c1ccc(C(=O)O)cc1)c1ccc2c(c1)C(C)(C)CCC2(C)C`: the “cytotoxicity increase” value was -0.337% [at 35.3 µM] (inactive).

Turning to `C=C(C)C1CCC(C)CC1O` (stereo not given), the “cytotoxicity increase” value is -6.19% (inactive).

Take `Clc1ccc2c(Cl)ccnc2c1`: the “cytotoxicity increase” value was 29.4% (inactive). On the same count and under the same terms, the same measure for `CC(c1cc(C(C)(C)C)cc(C(C)(C)C)c1O)c1cc(C(C)(C)C)cc(C(C)(C)C)c1O`: 0.634% (inactive). As to `CN(C/C=C/c1ccccc1)Cc1cccc2ccccc12`, the Potency is 19 µM (active).

Regarding `COc1cc(/C=C/C(=O)CC(=O)/C=C/c2ccc(O)c(OC)c2)ccc1O`, the Potency is 39.2 µM (active). For `CN(C)CCOc1ccc(/C(=C(/CCCl)c2ccccc2)c2ccccc2)cc1`, the Potency was 40.9 µM (active). As for `COc1cc2ncnc(Nc3cccc(Cl)c3)c2cc1OC`, the cytotoxicity increase was 0.0774% [at 15.8 µM] (inactive).

Consider `CC(C)=NNC(N)=S`, for which the “cytotoxicity increase” value was -8.45% (inactive).

`NC(=O)C1CO1` (stereo not given): the “cytotoxicity increase” value is -3.55% (inactive). On to `O=C(O)C[C@H](O)C[C@H](O)/C=C/c1c(C2CC2)nc2ccccc2c1-c1ccc(F)cc1`, for which the cytotoxicity increase was -0.515% [at 15.8 µM] (inactive).

Turning to `ClC(c1ccccc1)(c1ccccc1)c1ccccc1`, the “cytotoxicity increase” value is 2.43% (inactive). On to `CN1CCN(c2ccccc2/C=C2\SCCN(c3ccc(Cl)c(Cl)c3)C2=O)CC1`, for which the Potency was 49 µM (active).

On to `Nc1c(Br)cc([N+](=O)[O-])cc1Br`, for which the “cytotoxicity increase” value was -3.94% (inactive). Still for that read-out and setting: the same measure for `O=C1c2ccccc2C(=O)c2c(Cl)cccc21`: -21.8% [at 35.3 µM] (inactive); for `Cc1c[nH]c(=O)[nH]c1=O`: -8.05% (inactive); for `CCCCCCCCc1ccc(Nc2ccc(CCCCCCCC)cc2)cc1`: -3.71% [at 35.3 µM] (inactive). Still for that read-out and setting: the same measure for `COc1cc(OC)nc(NC(=O)NS(=O)(=O)Nc2ccccc2C(=O)N(C)C)n1`: -11.2% (inactive); for `O=C1CCC(=O)N1`: -33.5% (inactive).

In the case of `Nc1cc([N+](=O)[O-])cc(Cl)c1O`, the “cytotoxicity increase” value is -5.08% (inactive).
